Screening data from PubChem BioAssay.
This is a sample that favours compounds with a hit; in the whole collection about 1.6% have one here.
KCNQ2 pot = KCNQ2 (rat) channel potentiation; CHO-K1 KCNQ2, FluxOR thallium flux fluorescence; hits give high values; B-score at 10 µM; AID 2239; O88943; actives 0.54% (n = 310,000);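 active = fluorescence ratio B-score at least 3 SD of library B-scores, with initial fluorescence B-score within 3 of them, cut at about 5.3 in these data; same plate scores as AID 2156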;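 also: B-score of peak minus minimum over baseline fluorescence ratio after K+ and Tl+ stimulus; positive B-score means potentiation of KCNQ2 with more thallium influx and brighter signal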
Target sequence (O88943 whole entry, looked up): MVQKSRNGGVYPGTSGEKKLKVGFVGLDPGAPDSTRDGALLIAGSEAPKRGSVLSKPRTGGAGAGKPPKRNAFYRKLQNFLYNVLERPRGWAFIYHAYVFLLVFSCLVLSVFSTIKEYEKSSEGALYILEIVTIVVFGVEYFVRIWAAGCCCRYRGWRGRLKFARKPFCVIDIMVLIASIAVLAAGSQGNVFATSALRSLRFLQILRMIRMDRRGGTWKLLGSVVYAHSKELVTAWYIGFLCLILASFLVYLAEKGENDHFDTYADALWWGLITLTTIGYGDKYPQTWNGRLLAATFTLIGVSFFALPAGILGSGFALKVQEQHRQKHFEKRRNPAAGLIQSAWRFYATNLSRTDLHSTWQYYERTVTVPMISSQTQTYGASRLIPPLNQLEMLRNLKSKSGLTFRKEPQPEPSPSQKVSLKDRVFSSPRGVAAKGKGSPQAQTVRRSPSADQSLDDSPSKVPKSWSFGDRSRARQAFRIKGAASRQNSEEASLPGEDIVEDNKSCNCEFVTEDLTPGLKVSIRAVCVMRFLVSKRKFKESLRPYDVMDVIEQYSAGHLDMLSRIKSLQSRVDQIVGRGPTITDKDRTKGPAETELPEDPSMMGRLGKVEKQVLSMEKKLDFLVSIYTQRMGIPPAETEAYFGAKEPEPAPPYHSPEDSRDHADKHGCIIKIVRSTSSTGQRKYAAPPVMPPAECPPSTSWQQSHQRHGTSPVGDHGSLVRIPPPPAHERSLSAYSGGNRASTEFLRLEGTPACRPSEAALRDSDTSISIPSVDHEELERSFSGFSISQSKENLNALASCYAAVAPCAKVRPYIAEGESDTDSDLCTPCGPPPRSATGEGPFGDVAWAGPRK
KCNQ2 inh = inhibitors of rat KCNQ2 potassium channel; O88943; CHO-K1 KCNQ2, FluxOR thallium flux, 20 min; hits give low values; B-score at 10 µM; actives 1.1% (n = 310,000);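 active = fluorescence ratio B-score at most minus 3 library SDs, with starting brightness B-score within 2 library SDs, cut at about -5.5 in these data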
Of the large screens only hits and unclear results are named; the others gave an inactive call.

O=C(Oc1ccccc1)n1c(=S)oc2ccccc21	none
CCN(CC)S(=O)(=O)c1cccc(NC(=O)COc2ncnc3sccc23)c1	none
CCN(CC(=O)Nc1ccccc1OC)C(=O)CCOc1ccc(C(C)(C)C)cc1	KCNQ2 inh -6.29
COc1ccccc1C(=O)NC(=O)COC(=O)CNC(=O)c1ccccc1	none
Cc1ccc(CNCC(O)(c2ccccc2)c2ccc(Cl)cc2)cc1 (centres undefined)	KCNQ2 inh -6.4
Cc1ccc(-n2c(SCc3cn4ccsc4n3)nc3ccccc3c2=O)cc1	KCNQ2 inh -5.6
O=[N+]([O-])c1ccc(OCc2n[nH]c(=S)n2-c2ccccc2)cc1	none (no result: KCNQ2 pot)
CCc1nn2cc(C(=O)c3cc(Cl)ccc3O)cnc2c1-c1ccc(F)cc1	KCNQ2 inh -5.6
Cc1ccc(C(CC(=O)c2ccc(Cl)cc2)C(=O)O)cc1 (centres undefined)	none (no result: KCNQ2 pot)
Cc1nc(CN(C)C(=O)CC2C(=O)NCCN2Cc2ccc(-c3ccccc3)cc2)cs1 (centres undefined)	none
COCCNC(=O)[C@@]1(C)C=C[C@@H](Cc2ccccc2)N1C(=O)c1ccccc1	none
C/C(=N/NC(=O)CNC(=O)COc1ccccc1)c1ccco1	none (no result: KCNQ2 pot)
COc1ccc(/C=N/n2cncn2)cc1Cn1nc(C)c([N+](=O)[O-])c1C	none (no result: KCNQ2 pot)
O=C(Nc1ccccc1)c1cc2ccc3ccccc3c2s1	none
Cc1ccccc1OCCNCC(C)O (centres undefined)	none (no result: KCNQ2 pot)
COc1ccc(CC2(C)OC(c3ccc([N+](=O)[O-])cc3)=NN2C(C)=O)cc1 (centres undefined)	KCNQ2 inh -6.22
Cc1ccc(-c2nc(CN(C)Cc3ccc4nccnc4c3)c(C)o2)s1	none
Cc1ccc(-n2nc(C)c3c(C)c(CCC(=O)Nc4ccc(CN5CCCC5)cc4)c(C)nc32)cc1	KCNQ2 inh -7.9
COc1cccc(NC(=O)c2cc3cccc(OC)c3o/c2=N\O)c1	KCNQ2 inh -7.13
COc1cccc(OC)c1OCCCOc1cccc2cccnc12	KCNQ2 inh -5.6
O=C(CSc1nnc(CCc2ccccc2)n1-c1ccc(Cl)cc1)NCc1ccccc1	KCNQ2 inh -7.4
CNCCC(Oc1ccc(C(F)(F)F)cc1)c1ccccc1 (centres undefined)	none (no result: KCNQ2 pot)
CC(c1ccccc1F)n1cc(C(=O)NCCc2ccco2)nn1 (centres undefined)	none (no result: KCNQ2 pot)
O=S1(=O)CCO[C@H]2Cc3ccccc3[C@H]2N1Cc1ccc(F)cc1	none (no result: KCNQ2 pot)
COc1ccc(Nc2nc(C(=O)NCc3ccco3)cs2)cc1	none (no result: KCNQ2 pot)
COC(=O)Nc1ccc(S(=O)(=O)N2CCCC(C(=O)N3CC(C)OC(C)C3)C2)cc1 (centres undefined)	none (no result: KCNQ2 pot)
O=C(CN1CCN(c2ccccn2)CC1)Nc1cccc(Cl)c1Cl	KCNQ2 inh -7.2
CCCCCCC(=O)N1CCC(c2nc3c(nnn3Cc3ccccc3Cl)c(=O)[nH]2)CC1	none
N#CCc1cc2ccc3cccc4ccc(c1)c2c34	none (no result: KCNQ2 pot)
Cc1ccc(Cn2c(O)c(N=O)c3ccccc32)cc1	KCNQ2 inh -6.7
O=C(NCC[C@@H]1C[C@@H]2C=C[C@H]1C2)c1cc(COc2ccc(F)cc2F)on1	none
CCc1nc2ccccc2c(C(=O)O)c1C	none (no result: KCNQ2 pot)
C#CCNC(=O)C1=C[C@@H](C(C)(C)C)C[C@@H](OCc2ccc(CO)cc2)O1	none (no result: KCNQ2 pot)
CCCCn1c(N)c(N(CCOC)C(=O)COC(=O)COc2cccc(C(C)=O)c2)c(=O)[nH]c1=O	none (no result: KCNQ2 pot)
N=C1/C(=C/c2cccs2)C(=O)N=C2SN=C(SCc3ccccc3)N12	none
CC(=O)N1CCc2cc(Br)cc(S(=O)(=O)CCC(=O)N3CCN(c4ccccn4)CC3)c21	none (no result: KCNQ2 pot)
C=CCNC(=S)Nc1sc2c(c1C(=O)OCC)CC(C)(CC)OC2 (centres undefined)	KCNQ2 pot 9.9
O=[N+]([O-])c1ccc(C2(O)CN(c3ccccc3)C3=[N+]2CCS3)cc1 (centres undefined)	KCNQ2 inh -6.5
O=C(c1c[nH]c2ccccc12)C(Cl)c1ccccc1 (centres undefined)	none
CCOC(=O)CNC(=O)CSc1nc(Cc2ccccc2)nc2ccccc12	none
Cc1ccccc1NC(=O)/C=C/c1ccc([N+](=O)[O-])s1	KCNQ2 inh -5.7
CCCCCOC(=O)Cn1c(=O)oc2ccccc21	none (no result: KCNQ2 pot)
CCCc1nc2ccc(N)cc2c(=O)n1Cc1ccccc1Cl	none (no result: KCNQ2 pot)
O=C(NCc1ccc(Cl)cc1Cl)C1CC(=O)N(Cc2ccccc2)C1 (centres undefined)	none
O=C1C=CC(=O)N1Cc1ccccc1	none (no result: KCNQ2 pot)
Cc1ccc(NC(=O)CC(N)=S)cc1	none (no result: KCNQ2 pot)
C=CCn1c(CSCc2ccc(Cl)cc2)nnc1SCC(=O)NCc1ccccc1	KCNQ2 inh -6.55
CN(C)c1ccc(C(=O)c2ccccc2C(=O)O)c(O)c1	none
COc1ccccc1CNC(=O)C(C)n1cccc1C(=O)c1ccccc1 (centres undefined)	KCNQ2 inh -5.7
